The campaign covered roughly 53,000 sequences. About 3,700 (7%) were called active. The sample as a whole holds a higher share of actives than the screen did. Unmarked numbers belong to inactive results.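 Rule for the calls: active = gene knockdowns whose robust z-score for IL-1 alpha signal is at least 2 or at most -2, so actives lie on both sides; inactive = the rest.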

This test in a line: Components of the Cytosolic LPS Sensing Pathway: Gene Identification via Genome-wide siRNA Screen.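 Note: robust z of the log signal after scaling to non-targeting control siRNA wells of the plate.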 As to conditions: RAW264.7 macrophages, IL-1a HTRF, actives lie on both sides, screened at 100 nM (by protocol), cells primed 5 h with Pam3CSK4 first. In short, it runs like this: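 RAW264.7; siRNA 100 nM final, RNAiMAX, 48h 37 degrees C; Pam3CSK4 5 h; LipidA + TransIT-TKO 24 h; IL-1a HTRF; CellTiter-Glo viability; robust z vs negative-control median.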
For orientation: TR-FRET usually uses a lanthanide donor and a delayed reading to cut background.
For the sequence GGCUCUCAACUAAAGCAGCTT against Snu13, the z-score is -1.18.

As for GGAGCUGCUGUUAAUUCCATT against Col5a3, the z-score is 1.3.

With GACUAUGUGGUCUACUCGUTT against Drd4, the z-score was 2.86 (active).

For the sequence GGAAAAUGCCUCAAGACUUTT against Wdr5b, the z-score is -0.0565.

As to UUGUCAUUCACUUGAUGAATT against H2bu2, the z-score was 0.238.

GGAUGUACGGAAGCGAUUCTT against Gmpr2: the z-score was 0.404.

As for CCGCUUUCGGCAAGUAUGGTT against Rbmxl2, the z-score is 1.64.

With GGCAUUUAUUAUCAGGCUGTT against Pes1, the z-score is 0.665.

With GGUGCCGCACACAAACAAUTT against Hipk2, the z-score is -2.02 (active).

Consider CGGAGUGUACCAUCUACACTT against Agpat4, for which the z-score is 0.193.

In the case of GGAUUCUUCGCUCCAAUGATT against Pacs1, the z-score is 0.73.

Regarding GGCUCAUGGAAAACUCUAUTT against Hspa9, the z-score is 2.24 (active).

Turning to GGUAUUGGAAAGUAGAAACTT against Igflr1, the z-score is 0.515.

On to GGGCAGGUGGAUGUGGAAATT against Ryr2, for which the z-score was 0.546.

Regarding CCUCUAGACCGAAUGAAAATT against Zfyve16, the z-score was 0.472.

CCUGUACAGUUGGAAACAUTT against Snrpd1: the z-score is -2.02 (active).

Turning to GAUCUGGCUGCUUCUUACCTT against Porcn, the z-score is -0.623.

With GGAGCUAUGUUCAGUUCUUTT against Qsox1, the z-score is 0.438.

On to GCUUGUGCCGGAUAAAGGUTT against Gng3, for which the z-score was -0.748.

For the sequence GGCAGCAGAGAAGAAAGCCTT against Pld3, the z-score was -3.16 (active).

As to GCUUCUCUACACCACAGACTT against Olfr796, the z-score is -0.0426.

As to GCAGAAGGUACUACUAUCGTT against Rcsd1, the z-score was 0.669.

As for GCUAUAUAAUGCUUAUGUGTT against Tpr, the z-score was -0.501.

In the case of GGACAGAUGGAAUAGUGAATT against Klra10, the z-score is -0.657.

Consider GCAUGUGAAAUCUAGAUCATT against Cks1b, for which the z-score was -0.0851.

As to GGAGAAACAGAAGUAUUGATT against Nsa2, the z-score is -0.559.

Turning to CGUCCAGUAUACGCUGGUUTT against Cdc45, the z-score was 5.41 (active).

For the sequence GGAUCUGAAAAAAUUAAGCTT against Stat2, the z-score was 0.65.

Consider GGCAGGACACCAUAUGGUUTT against Tedc1, for which the z-score is -2.16 (active).

Consider CCACAAGAUUGUUUCAGAATT against Lingo4, for which the z-score is 0.216.

Regarding CCUGUAAACCAGAUAAGCCTT against Defb1, the z-score was -0.0772.

As to CGUAGAAGUUGAUGAGUCATT against Numb, the z-score was -1.05.

On to GGAAACCGUUUUUUUUUUCTT against Appbp2, for which the z-score is 2.16 (active).

Consider GCAUGCCUAAAUUUGGGACTT against Fyb, for which the z-score was 0.805.

Take GGUAAUGGCUCACUUAAUATT against Malt1: the z-score was -0.427.

For GGCUAGAUGACAACCGCAUTT against Flrt1, the z-score was 1.13.

With CCAUUUCUCACCAGUGAUCTT against Gm5535, the z-score is -2.61 (active).

Take GGUGGAUGAUAAUGUUCUUTT against Gcnt3: the z-score is 0.911.

GGAAAGAAGGUGAACAACATT against Phax: the z-score is 1.96.

In the case of GGUUGGAGUUAUAGAUUUUTT against Rufy3, the z-score was 1.42.

Take GCCAGAUCUGUUAACCGCCTT against Gzmk: the z-score was 2.15 (active).

Take CCAUCUUGGGUUCUGGUCATT against Zc3h4: the z-score was -0.204.

In the case of GUUAUCAGGAAGGAAAGCCTT against Sdhaf4, the z-score is 0.248.

On to GGAAGAUGAACUUCGUACCTT against Slc4a2, for which the z-score was -0.438.

With GGAGGACGUAACUAAAUCATT against Napepld, the z-score is -0.934.

Regarding GGUGAUUCAACUCACUUGUTT against Olfr1353, the z-score was -1.33.

GCGAUCCUGACUUGUUCAATT against Kdm6b: the z-score is 2.27 (active).

GGAAUUAACGUGUUUCUGUTT against Tor1aip2: the z-score was 1.14.

Regarding CCAGAUGCAGUCACAAGUCTT against Klf4, the z-score is 0.843.

Take GCACGAAUGCCUUUUUAGATT against Mphosph8: the z-score was 0.32.

For the sequence GAGACAAUGCAGCAAAAUCTT against Gm839, the z-score is -1.13.

GGACCAUGUGACAAAGCCUTT against Fam131b: the z-score is 2.16 (active).

For GCAAGUCCUCUACCUUCUCTT against Vmn1r210, the z-score is -1.65.

As to GGUCUUCGCCACAUGGAAATT against Crkl, the z-score was 0.436.

For the sequence GGCUGCCUUCAUCUUUUCUTT against Fth1, the z-score is 0.873.

GCACUUAUGAUGUCCUAUUTT against Sema4b: the z-score was 0.606.

As for GGAUCUUUCGUGUGGAAAATT against Atf7ip, the z-score was 0.87.

With GGAACAAGAGAGGACAAGUTT against Papss2, the z-score is 0.555.

As for CGACCAGAGUUAUCUGAAUTT against Ctf2, the z-score was 2.2 (active).

With CGAUUUCACAAAAACAUGATT against Vta1, the z-score was -0.394.

On to GGUGCAGUUCAGCAACAAGTT against Mat2b, for which the z-score was -1.65.

As for GGAUUUGUUGGAAAUUGGATT against Anks1b, the z-score is 0.132.

GGUUCCUCAUUUGUAGAUGTT against D830050J10Rik: the z-score was -1.19.

With GGUGAUUUGCUCAAUCCAATT against Phox2a, the z-score was 0.611.

With GGAUUGCAUCUUCCUCGAATT against Olfr816, the z-score was -2.27 (active).

Regarding GCUAAAUUUCCCAUAGGAATT against Pmch, the z-score was 0.822.

Turning to CCUGGCUUACAGUACAUGCTT against Adarb1, the z-score was 1.21.

For GGGCAAGAUGGUCAGUAGATT against Tpt1, the z-score was 0.627.

GGAAGAGAGCAGAAAGAAGTT against Trim35: the z-score is -0.135.

In the case of GGUCAGUGACAUUAUCAAUTT against Vmn1r237, the z-score was 1.84.

For CCACUUUCACAUGAAGUUATT against Eif2s3x, the z-score was -0.7.

As to GGGAGAGUAAUGUGGACAUTT against Slc37a2, the z-score was 3.86 (active).

Consider GGCAAGGAAUCAAUGUCUCTT against Fscn2, for which the z-score is -0.229.

For GCAGUCUCACCUGAACAGATT against Eppin, the z-score is 0.43.

In the case of GGUGAAGUUGAAUGGAAGUTT against Crebzf, the z-score is -0.9.

As to GGACGGAGCUGUAAUUGCATT against Arhgef12, the z-score was 2.16 (active).

On to GGAAAUGAGCCAGGAUGGUTT against Cdca4, for which the z-score is 0.0601.

Regarding CCAUUACAUCCAUUUGAUUTT against Cfap206, the z-score is 0.328.

With CCCUAGAGAUGGUGGGUCUTT against Olfr934, the z-score is -0.484.

Consider GCAGACUCAUGCACUUGAATT against Olfr1165-ps, for which the z-score was -0.321.

Regarding GGCUGAAGUUCAUGAUGGCTT against Cd209d, the z-score is 1.7.

With GGAAACACAAGUUCUAGGUTT against Gpx3, the z-score is 0.735.

Turning to GGAAGGUAUCCACUGUGCATT against Nme6, the z-score was -1.46.

Regarding GCAAACUAUUUGUCUGGUGTT against Ripk1, the z-score was 0.7.

With GCUUUUUAUCCGUGUCGAUTT against 4930474N05Rik, the z-score is 0.501.

Consider GGAGUUCUUCACGCGUAACTT against G6pd2, for which the z-score was 0.599.

As to GGCAGCUUCAGGAACCAAUTT against Krt5, the z-score was -2 (active).

With GGCAUUAUCUACAUGCACATT against Olfr1287, the z-score is 0.228.

On to “GGAGUCCUUUCGUUCUAUCTT against Rab2a”, for which the z-score was -0.319.

For the sequence GCAUCAGUAGAAACCCACATT against Tmigd3, the z-score is 0.872.

As to GGAAGAGAAAACAACAGUUTT against Phactr4, the z-score was -1.26.

On to GGACUGUUGCAUGACUCUCTT against Evc, for which the z-score is 1.08.

Turning to CCCAGUAAAUAAGAGUACATT against Treml1, the z-score is -1.33.

With GGAUGUGUCAGGAAAAUAGTT against Ctsm, the z-score was -0.176.

GGACUGUUUGGAUUGCAUATT against Dock7: the z-score was 0.891.

GGUUGGUAGACUGUGCUUGTT against Hgsnat: the z-score is -2.56 (active).

Regarding GGUUAAGUGUGUUAAGUUCTT against Cipc, the z-score was 1.48.

Consider GGCUCAGGACUUUGUCUACTT against Lhx4, for which the z-score is -1.19.

GCAUUAAUUGCUUCUCUUATT against Nup155: the z-score is -2.35 (active).

Take GCUAAGUCGGAGCAGUUUUTT against Clba1: the z-score is 2.07 (active).

With GGCAGGUGAAUGUGGUAGATT against Btbd17, the z-score was 0.165.

On to CCCUAUACAGCGUACCCAATT against Eya2, for which the z-score is -0.754.

For the sequence GGUUCUCCAAACUCUGCCATT against Arhgap1, the z-score is 2.29 (active).

For the sequence CCUUUACACCACUCUAUUUTT against Adgb, the z-score was -0.795.

Regarding GGCCUAUUUUUUCAUAGUUTT against Ptprs, the z-score was 0.0729.

For the sequence GGUGUACCAGCAUAGCUGUTT against Hps5, the z-score is 1.24.

As for GGCCUUGUAUCUCUUUACATT against Hdgf, the z-score is 0.425.

As for GGACAUCGAGCUUCAGAUCTT against Dnm1l, the z-score was 2.68 (active).

(Values after PubChem BioAssay AID1508600 (Functional Genomics Laboratory (NCATS/FGL), 2020).)
